# In PubChem BioAssay (NCATS):
# “And” between values parts separate entries of the source, which are not always exact repeats. Equal values may be shown once. Inconclusive results are not listed. Entries that show only a call come without a potency. Some compounds were tested as several samples or in several runs, with calls that do not always agree. The source made the active and inactive calls. Unless noted, calls follow the shape of the dose curve; as a rule, active = well fitted curve in the direction sought with a large enough effect; inconclusive = small, poorly fitted or top-dose-only effect, or another doubt; inactive = no such curve, though single readings can be large; an effect the other way counts as inactive or inconclusive.
# Tests used:
# [1] = qHTS assay for small molecule antagonists of peroxisome proliferator-activated receptor delta signaling (AID 588535; active = well fitted inhibition curve with a large enough effect in the signal ratio, with a control signal flat, not every such curve was filed as active; the % refers to the signal ratio;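 as to max response: cells co-treated with a PPAR-delta agonist as stimulator during compound exposure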); details: HEK293T PPARd-UAS-bla, beta-lactamase FRET ratio, 18 h; 460 nm channel
# Summary of the method: (§1)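 HEK293T PPAR-delta-UAS-bla cells, 4000/well, 2% charcoal/dextran FBS; 5 h 37 C; cpd titration; 18 h 37 C; CCF4 2 h RT; FI 460/530 nm; Hill fit → IC50, efficacy.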
# [2] = biological target: Peroxisome proliferator-activated receptor delta (Homo sapiens) (UniProt Q03181); experiment: as above
# Summary of the method: as §1
# [3] = biological target: Peroxisome proliferator-activated receptor gamma (Homo sapiens) (UniProt P37231); experiment: qHTS assay for small molecule agonists of peroxisome proliferator-activated receptor gamma signaling (AID 588536; active = well fitted curve in the direction sought with a large enough effect in the signal ratio, with a control signal flat, not every such curve was filed as active; the % refers to the signal ratio)
# Summary of the method: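 PPAR-gamma-UAS-bla HEK293 cells in medium with 1% charcoal/dextran-treated FBS were exposed to compounds for 16 h at 37 C. Beta-lactamase activity was read with CCF4 substrate (405 nm excitation, 460/530 nm emission).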
# [4] = qHTS assay for small molecule antagonists of retinoid X receptor alpha signaling (AID 588546; active = well fitted inhibition curve with a large enough effect in the signal ratio, with a control signal flat, not every such curve was filed as active; the % refers to the signal ratio;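 also: cells stimulated with 9-cis-retinoic acid as agonist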); details: HEK293T RXRa-UAS-bla, beta-lactamase ratio, antagonist mode; measured here: W530 green channel, cytotoxicity proxy
# Summary of the method: (§2)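 Beta-lactamase reporter inhibition, read as CCF4 fluorescence ratio (ex 405, em 460/530 nm) after 2 h at RT. HEK293T UAS-bla cells, 2500/well, were stimulated with 9-cis-RA at 500 or 100 nM final alongside test compound for 18 h at 37 C.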
# [5] = biological target: Retinoic acid receptor RXR-alpha (Homo sapiens) (UniProt P19793); experiment: as above; details: HEK293T RXRa-UAS-bla, beta-lactamase ratio, antagonist mode
# Summary of the method: as §2
# [6] = biological target: Voltage-gated inwardly rectifying potassium channel KCNH2 (Homo sapiens) (UniProt Q12809); experiment: qHTS Assay for Small Molecule Inhibitors of the Human hERG Channel Activity (AID 588834);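 also: lower thallium flux fluorescence means stronger hERG block; nearly all actives have a fitted effect of over 50% in size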; also: potency is read from the fitted curve at half-maximal effect
# Summary of the method: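 hERG-BacMam U2OS, 2000 cells/well; 0.7X FluxOR loading 1 hr RT dark; cpd ~10 min 37 °C; stim buffer; FDSS fluorescence 2 min @ 1 s; AC50 Hill fit.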
# [7] = biological target: Luciferin 4-monooxygenase (Photinus pyralis) (UniProt P08659); experiment: Biochemical firefly luciferase enzyme assay for NPC (AID 624030); also: nearly all actives have a fitted effect of over 70% in size; also: potency is read from the fitted curve at half-maximal effect
# Summary of the method: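 Direct inhibition of firefly luciferase enzyme (10 nM final, 50 mM Tris Acetate) assessed by luminescence within 5 minutes. Percent activity scaled between DMSO and PTC124 positive control, with concentration-effect curves classified by fit quality and response.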
# [8] = S16 Schwann cell viability assay (CellTiter-Glo assay) (AID 624031);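 also: cellular ATP luminescence as a viability measure; series mostly up to about 58 µM; nearly all actives have a fitted effect of over 70% in size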
# Summary of the method: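 Untransfected S16 rat Schwann cells; compound 24 h, 37 °C/5% CO2; CellTiter-Glo ATP luminescence. % activity vs no-cell wells and DMSO controls (0%); concentration-effect curves classed by r2, response magnitude, activity.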
# [9] = biological target: Vitamin D3 receptor (Homo sapiens) (UniProt P11473); experiment: qHTS assay for small molecule agonists of vitamin D receptor signaling (AID 588543; calls by dose curve)
# Summary of the method: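 Reporter cells (HEK293T, VDR-UAS-bla) were seeded in medium with 2% charcoal-stripped serum and incubated 5 h, then compounds in concentration series were added for 16 h at 37 °C. Stimulation was scaled between DMSO basal and 50 nM 1α,25-dihydroxyvitamin D3.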
# [10] = qHTS assay for small molecule agonists of retinoid X receptor alpha signaling (AID 588544; calls by dose curve); details: HEK293T RXRa-UAS-bla, beta-lactamase reporter, 18 h; 530 nm emission
# [11] = biological target: Retinoic acid receptor RXR-alpha (Homo sapiens) (UniProt P19793); experiment: as above
# [12] = biological target: Thyroid hormone receptor beta (Homo sapiens) (UniProt P10828); experiment: qHTS assay for small molecule antagonists of thyroid hormone receptor beta signaling (AID 588547; active = well fitted inhibition curve with a large enough effect in the signal ratio, with a control signal flat, not every such curve was filed as active; the % refers to the signal ratio;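 also: cells stimulated with 0.4 nM T3 agonist during compound exposure; series mostly up to about 77 µM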); details: TR-UAS-bla HEK293, beta-lactamase ratio, antagonist mode, 18 h
# Summary of the method: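 Inhibition of T3-driven (0.4nM final) beta-lactamase reporter activity was measured over 0.59 nM to 92 uM compound after 18 h at 37 C. The cells were GripTite HEK293 TR-UAS-bla in charcoal/dextran-stripped serum, with CCF4 ratio read-out and IC50 from Hill fits.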
# [13] = S16 Schwann cell PMP22 intronic element firefly luciferase assay (AID 624032); also: nearly all actives have a fitted effect of over 30% in size; also: potency is read from the fitted curve at half-maximal effect
# Summary of the method: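 Luciferase reporter of PMP22 intronic-element expression in stably transfected S16 rat Schwann cells, read by ONE-Glo luminescence after 24 h compound exposure at 37 C. Activity scaled between DMSO (0%) and positive-control PTC124; concentration-effect curves quality-classified.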
# [14] = S16 Schwann cell PMP22 intronic element beta-lactamase assay (AID 624044; calls by dose curve; also: nearly all actives have a fitted effect of over 15% in size)
# Summary of the method: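 Rat S16 Schwann cells with beta-Lac driven by a PMP22 intronic element, compound-treated 24 h at 37 °C. LiveBLAzer FRET B/G read: 460 nm normalized to potassium clavulanate vs DMSO; 535 nm FRET as viability; concentration-effect curves classified.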
# [15] = biological target: Peroxisome proliferator-activated receptor gamma (Homo sapiens) (UniProt P37231); experiment: qHTS assay for small molecule antagonists of peroxisome proliferator-activated receptor gamma signaling (AID 588537; active = well fitted inhibition curve with a large enough effect in the signal ratio, with a control signal flat, not every such curve was filed as active; the % refers to the signal ratio;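 also: reporter cells co-stimulated with 50 nM rosiglitazone agonist during compound treatment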)
# Summary of the method: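 Antagonist mode, beta-lactamase reporter in HEK293; charcoal/dextran FBS 1%; 3000 cells/well, 37 C 6-6.5 h; cpd titration + rosiglitazone 50 nM final, 16 h 37 C; CCF4, 2 h RT; 460/530 nm; Hill fit → IC50, efficacy.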
# [16] = biological target: Glutaminase kidney isoform, mitochondrial (Homo sapiens) (UniProt O94925); experiment: qHTS for Inhibitors of Glutaminase (GLS): LOPAC Validation (AID 624146);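 also: glutamate product detected by oxidase and peroxidase coupled Amplex red fluorescence gain; series mostly up to about 46 µM; nearly all actives have a fitted effect of over 60% in size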
# Summary of the method: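 hKGA in 45 mM KH2PO4 (pH 8.2), 0.02% Tween-20 with compound, then 1mM L-Glutamine (stock as added) plus glutamate oxidase/HRP/Amplex red coupling mix. Fluorescence read initially and after 30 min at RT; signal change reflects glutamate formation.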
# [17] = qHTS of Trypanosoma Brucei Inhibitors: LOPAC Validation (AID 624147)
# Summary of the method: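 Luminescence from Kinase-Glo Plus, added after a 45-minute room-temperature reaction, served as the end-point read-out. The enzyme and substrate were preincubated with compound before ADP (130 uM final) initiated turnover. Concentration-effect curves came from normalized qHTS data.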
# [18] = biological target: Glucagon-like peptide 1 receptor (Homo sapiens) (UniProt P43220); experiment: qHTS of GLP-1 Receptor Agonists: LOPAC Validation (AID 624148);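 also: luminescence from a luciferase reporter switched on by cAMP; higher luminescence signal means agonism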
# Summary of the method: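 Agonism scored as increased luciferase luminescence driven by cAMP in HEK293 clones carrying GLP-1R. Cells settled 12 hours, received compound for 4-6 hr at 37 deg C, 5% CO2, and were read after 12 min detection reagent at RT.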
# [19] = qHTS of Nrf2 Activators: LOPAC Validation (AID 624149)
# Summary of the method: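 Luminescence read-out of ARE-luciferase activation: AREc32_Fluc cells treated with compounds for 24 hr at 37 deg C, then lysed with Steady-Glo for 30 min at room temperature before reading.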
# [20] = HTS Assay for Allosteric Antagonists of the Human D2 Dopamine Receptor: Hit Validation in HTRF (AID 624455);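 also: stable D1 dopamine receptor cell line scored for blocking the D1 response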
# Summary of the method: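 First, antagonism was screened by calcium flux in a force-coupled, inducible Hek293 Trex D2 line challenged with EC80 dopamine. Hits then went into an HTRF assay in cells stably expressing D1, testing inhibition of the D1 response.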
# Peroxisome proliferator-activated receptor delta (Homo sapiens), sequence (Q03181 whole entry, looked up): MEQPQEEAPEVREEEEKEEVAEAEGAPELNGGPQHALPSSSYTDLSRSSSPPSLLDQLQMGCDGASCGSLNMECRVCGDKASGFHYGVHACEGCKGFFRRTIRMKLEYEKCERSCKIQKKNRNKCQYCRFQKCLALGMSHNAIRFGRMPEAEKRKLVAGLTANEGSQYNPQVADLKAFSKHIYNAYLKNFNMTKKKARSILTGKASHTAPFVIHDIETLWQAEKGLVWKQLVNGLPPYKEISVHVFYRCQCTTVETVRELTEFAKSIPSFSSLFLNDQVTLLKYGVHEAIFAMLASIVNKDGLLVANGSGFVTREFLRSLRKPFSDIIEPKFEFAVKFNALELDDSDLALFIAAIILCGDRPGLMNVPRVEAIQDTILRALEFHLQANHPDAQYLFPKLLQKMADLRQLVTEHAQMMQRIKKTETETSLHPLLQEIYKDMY
# Voltage-gated inwardly rectifying potassium channel KCNH2 (Homo sapiens), sequence (Q12809 whole entry, looked up): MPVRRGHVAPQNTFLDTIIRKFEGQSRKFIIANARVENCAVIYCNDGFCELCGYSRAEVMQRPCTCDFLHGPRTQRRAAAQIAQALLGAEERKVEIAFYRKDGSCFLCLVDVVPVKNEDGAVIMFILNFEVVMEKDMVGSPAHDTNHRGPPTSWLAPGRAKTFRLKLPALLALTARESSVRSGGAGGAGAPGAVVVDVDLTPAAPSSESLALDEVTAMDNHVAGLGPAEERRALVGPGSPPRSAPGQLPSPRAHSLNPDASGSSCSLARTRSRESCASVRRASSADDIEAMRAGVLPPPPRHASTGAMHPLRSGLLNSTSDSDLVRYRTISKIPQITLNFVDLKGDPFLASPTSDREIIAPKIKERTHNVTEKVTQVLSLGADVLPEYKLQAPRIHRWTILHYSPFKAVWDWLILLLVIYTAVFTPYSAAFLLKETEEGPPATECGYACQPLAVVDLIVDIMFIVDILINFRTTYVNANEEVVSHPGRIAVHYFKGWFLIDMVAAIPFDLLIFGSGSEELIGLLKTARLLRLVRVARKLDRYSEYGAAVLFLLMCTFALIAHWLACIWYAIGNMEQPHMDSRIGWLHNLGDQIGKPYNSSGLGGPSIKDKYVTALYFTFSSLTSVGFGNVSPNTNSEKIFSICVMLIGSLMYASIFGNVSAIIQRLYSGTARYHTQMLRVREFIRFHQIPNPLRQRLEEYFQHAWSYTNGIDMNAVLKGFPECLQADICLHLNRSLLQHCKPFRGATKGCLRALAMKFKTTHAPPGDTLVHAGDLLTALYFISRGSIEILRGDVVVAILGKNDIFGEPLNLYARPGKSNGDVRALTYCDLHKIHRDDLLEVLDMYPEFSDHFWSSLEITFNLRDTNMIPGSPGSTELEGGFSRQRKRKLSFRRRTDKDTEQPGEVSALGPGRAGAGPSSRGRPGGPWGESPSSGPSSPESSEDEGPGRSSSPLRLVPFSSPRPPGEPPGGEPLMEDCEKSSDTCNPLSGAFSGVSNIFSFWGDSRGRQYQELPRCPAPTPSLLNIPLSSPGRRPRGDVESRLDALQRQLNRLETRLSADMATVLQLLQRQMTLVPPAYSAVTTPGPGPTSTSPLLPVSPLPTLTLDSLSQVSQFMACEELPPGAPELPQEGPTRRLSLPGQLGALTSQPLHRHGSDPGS
# Retinoic acid receptor RXR-alpha (Homo sapiens), sequence (P19793 whole entry, looked up): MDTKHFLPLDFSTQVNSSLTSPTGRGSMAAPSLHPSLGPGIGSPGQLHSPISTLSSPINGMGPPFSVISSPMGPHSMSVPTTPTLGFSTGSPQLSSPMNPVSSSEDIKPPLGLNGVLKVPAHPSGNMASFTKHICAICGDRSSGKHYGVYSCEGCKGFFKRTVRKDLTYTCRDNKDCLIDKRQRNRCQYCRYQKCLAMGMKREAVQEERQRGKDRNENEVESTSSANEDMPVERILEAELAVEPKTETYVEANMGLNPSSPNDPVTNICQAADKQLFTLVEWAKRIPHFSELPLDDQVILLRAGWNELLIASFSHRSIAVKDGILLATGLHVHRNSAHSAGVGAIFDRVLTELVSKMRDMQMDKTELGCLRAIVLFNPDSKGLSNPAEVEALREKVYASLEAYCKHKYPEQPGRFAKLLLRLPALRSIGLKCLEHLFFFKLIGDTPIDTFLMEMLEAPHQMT
# Luciferin 4-monooxygenase (Photinus pyralis), sequence (P08659 whole entry, looked up): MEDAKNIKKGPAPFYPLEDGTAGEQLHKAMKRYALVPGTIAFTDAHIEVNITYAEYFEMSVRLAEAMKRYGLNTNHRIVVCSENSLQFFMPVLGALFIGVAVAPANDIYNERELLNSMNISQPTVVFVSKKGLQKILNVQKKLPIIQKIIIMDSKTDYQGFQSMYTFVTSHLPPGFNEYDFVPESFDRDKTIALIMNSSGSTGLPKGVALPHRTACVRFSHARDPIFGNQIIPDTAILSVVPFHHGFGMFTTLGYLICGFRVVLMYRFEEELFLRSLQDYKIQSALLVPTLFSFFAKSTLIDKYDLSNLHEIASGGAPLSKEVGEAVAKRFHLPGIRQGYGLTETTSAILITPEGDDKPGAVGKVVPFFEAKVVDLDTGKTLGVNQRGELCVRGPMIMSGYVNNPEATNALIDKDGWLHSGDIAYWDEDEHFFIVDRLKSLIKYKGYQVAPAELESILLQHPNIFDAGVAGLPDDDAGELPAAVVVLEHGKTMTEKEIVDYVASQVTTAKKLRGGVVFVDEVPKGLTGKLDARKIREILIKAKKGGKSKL
# Peroxisome proliferator-activated receptor gamma (Homo sapiens), sequence (P37231 whole entry, looked up): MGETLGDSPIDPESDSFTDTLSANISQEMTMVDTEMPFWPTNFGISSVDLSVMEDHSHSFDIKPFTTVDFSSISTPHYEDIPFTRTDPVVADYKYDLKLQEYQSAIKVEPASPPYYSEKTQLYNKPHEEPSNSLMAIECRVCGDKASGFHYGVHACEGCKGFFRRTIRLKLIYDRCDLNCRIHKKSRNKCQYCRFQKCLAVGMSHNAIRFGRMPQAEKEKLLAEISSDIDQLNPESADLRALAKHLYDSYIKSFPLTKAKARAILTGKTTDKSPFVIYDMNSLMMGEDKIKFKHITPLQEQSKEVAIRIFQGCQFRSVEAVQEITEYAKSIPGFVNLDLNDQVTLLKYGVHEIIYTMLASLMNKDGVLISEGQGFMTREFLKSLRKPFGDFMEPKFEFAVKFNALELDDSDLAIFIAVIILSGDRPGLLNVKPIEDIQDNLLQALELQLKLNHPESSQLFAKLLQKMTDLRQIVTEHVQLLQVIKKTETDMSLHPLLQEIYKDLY
# Vitamin D3 receptor (Homo sapiens), sequence (P11473 whole entry, looked up): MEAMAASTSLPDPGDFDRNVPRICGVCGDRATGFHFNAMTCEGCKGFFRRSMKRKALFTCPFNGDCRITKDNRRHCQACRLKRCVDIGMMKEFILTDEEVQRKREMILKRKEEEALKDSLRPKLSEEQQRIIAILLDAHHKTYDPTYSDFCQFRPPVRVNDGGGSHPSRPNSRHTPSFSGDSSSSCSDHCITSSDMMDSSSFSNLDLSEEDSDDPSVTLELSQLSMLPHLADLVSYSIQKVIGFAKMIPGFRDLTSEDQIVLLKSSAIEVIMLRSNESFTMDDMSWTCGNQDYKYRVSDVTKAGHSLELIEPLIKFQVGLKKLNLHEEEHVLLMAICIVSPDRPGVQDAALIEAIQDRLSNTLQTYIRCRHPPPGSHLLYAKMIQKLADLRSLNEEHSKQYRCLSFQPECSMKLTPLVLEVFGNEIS
# Thyroid hormone receptor beta (Homo sapiens), sequence (P10828 whole entry, looked up): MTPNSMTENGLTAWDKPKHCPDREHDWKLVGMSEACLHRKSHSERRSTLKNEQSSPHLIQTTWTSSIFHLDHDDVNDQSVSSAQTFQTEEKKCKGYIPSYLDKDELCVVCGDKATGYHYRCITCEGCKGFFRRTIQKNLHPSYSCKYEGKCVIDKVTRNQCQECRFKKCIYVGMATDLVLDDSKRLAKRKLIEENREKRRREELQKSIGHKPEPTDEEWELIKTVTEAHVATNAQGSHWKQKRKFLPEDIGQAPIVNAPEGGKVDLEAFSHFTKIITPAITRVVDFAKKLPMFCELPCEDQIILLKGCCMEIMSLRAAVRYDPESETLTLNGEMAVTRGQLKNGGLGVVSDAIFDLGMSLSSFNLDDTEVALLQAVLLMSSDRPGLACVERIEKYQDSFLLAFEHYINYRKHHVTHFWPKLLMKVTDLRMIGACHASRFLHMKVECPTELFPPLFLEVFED
# Glucagon-like peptide 1 receptor (Homo sapiens), sequence (P43220 whole entry, looked up): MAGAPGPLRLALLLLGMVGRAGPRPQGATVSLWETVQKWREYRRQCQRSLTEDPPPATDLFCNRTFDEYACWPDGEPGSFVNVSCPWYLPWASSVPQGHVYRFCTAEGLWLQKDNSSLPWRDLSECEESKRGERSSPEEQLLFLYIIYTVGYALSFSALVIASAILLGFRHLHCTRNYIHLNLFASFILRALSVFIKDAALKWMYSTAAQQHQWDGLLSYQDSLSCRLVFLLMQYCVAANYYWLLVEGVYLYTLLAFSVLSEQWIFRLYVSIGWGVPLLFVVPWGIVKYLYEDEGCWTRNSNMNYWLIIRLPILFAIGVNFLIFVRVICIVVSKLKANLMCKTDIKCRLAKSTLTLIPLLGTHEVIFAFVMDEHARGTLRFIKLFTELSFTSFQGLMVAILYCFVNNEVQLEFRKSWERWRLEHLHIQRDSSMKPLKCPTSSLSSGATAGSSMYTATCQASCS
smiles,measurement,setting,value
COP(=S)(OC)Oc1ccc(Sc2ccc(OP(=S)(OC)OC)cc2)cc1,max response,[1],-0.163%
same,Potency,[2],inactive
same,outcome,[3],inactive
same,max response,[4],-1.68%
same,max response,[5],-19.4% (inactive)
same,Potency,[6],inactive
same,Potency,[7],25.6 µM (active)
same,Potency,[8],inactive
CCCCCCCCC(=O)NCc1ccc(O)c(OC)c1,max response,[1],11.4%
same,Potency,[2],inactive
same,outcome,[3],inactive
same,outcome,[9],inactive
same,max response,[10],2.94%
same,outcome,[11],inactive
same,max response,[4],-4.12%
same,max response,[5],-5.69% (inactive)
same,activity change % (negative = inhibition),[12],5.83% (inactive)
same,Potency,[6],inactive
same,Potency,[7],inactive
same,Potency,[8],inactive
same,Potency,[13],inactive
same,Potency,[14],inactive
CC(N)C(=O)OC(C)(C)Cc1ccc(Cl)cc1 (stereo not given),Potency,[6],inactive
COCC(=O)N(c1c(C)cccc1C)C(C)C(=O)OC (stereo not given),max response,[1],-19%
same,Potency,[2],inactive
same,outcome,[3],inactive
same,Potency,[15],inactive
same,outcome,[9],inactive
same,max response,[10],3.24%
same,outcome,[11],inactive
same,max response,[4],1.9%
same,max response,[5],-3.83% (inactive)
same,Potency,[6],inactive
same,Potency,[7],inactive
same,Potency,[8],inactive
same,Potency,[13],inactive
C#C[C@]1(O)C=C[C@H]2[C@@H]3CCC4=CC(=O)CC[C@@H]4[C@H]3CC[C@@]21CC,Potency,[6],inactive
CN(C)C(=O)Oc1cc(OC(=O)N(C)C)cc(C(O)CNC(C)(C)C)c1 (stereo not given),Potency,[6],inactive
Oc1c(Br)cc(Br)cc1Br,max response,[1],18.5%
same,Potency,[2],inactive
same,outcome,[3],inactive
same,Potency,[15],inactive
same,max response,[10],-20.6%
same,outcome,[11],inactive
same,max response,[4],9.85% and -7.56%
same,max response,[5],-6.81% (inactive) and -18.8% (inactive)
same,activity change % (negative = inhibition),[12],15.6% (inactive)
same,Potency,[6],inactive
same,Potency,[7],inactive
same,Potency,[8],inactive
same,Potency,[13],inactive
C[C@@H]1O[C@@H](O[C@@H]2C=C3CC[C@@H]4[C@H](CC[C@]5(C)[C@@H](c6ccc(=O)oc6)CC[C@]45O)[C@@]3(C)CC2)[C@H](O)[C@H](O)[C@H]1O,Potency,[6],inactive
Cc1ncc2n1-c1ccc(Cl)cc1C(c1ccccc1F)=NC2,Potency,[6],inactive
same,Potency,[7],inactive
same,Potency,[8],inactive
CCN(Cc1ccc(Cl)nc1)/C(=C/[N+](=O)[O-])NC,Potency,[6],inactive
same,Potency,[7],inactive
same,Potency,[8],inactive
same,Potency,[13],inactive
O=C(O)c1nn(Cc2ccc(Cl)cc2Cl)c2ccccc12,Potency,[6],inactive
same,Potency,[7],inactive
same,Potency,[8],inactive
same,Potency,[13],inactive
same,Potency,[14],inactive
same,outcome,[16],inactive
same,outcome,[17],inactive
same,outcome,[18],inactive
same,outcome,[19],inactive
same,Potency,[20],inactive
CC(C)NCC(O)c1ccc(N)c(C#N)c1 (stereo not given),Potency,[6],inactive
same,Potency,[7],inactive
same,Potency,[8],inactive
same,Potency,[13],inactive
same,Potency,[14],inactive
OC(O)C(Cl)(Cl)Cl,Potency,[6],inactive
same,Potency,[7],inactive
same,Potency,[8],inactive
CCS(=O)(=O)C(C)(C)S(=O)(=O)CC,Potency,[6],inactive
same,Potency,[7],inactive
same,Potency,[8],inactive
same,Potency,[13],inactive
CC(C)C(Br)C(=O)NC(N)=O (stereo not given),Potency,[6],inactive
same,Potency,[7],inactive
same,Potency,[8],inactive
c1ccc2nc(N3CCNCC3)ccc2c1,Potency,[6],inactive
same,Potency,[7],inactive
same,Potency,[8],inactive
same,Potency,[13],inactive
NCc1cccnc1,Potency,[6],inactive
same,Potency,[7],inactive
same,Potency,[8],inactive
c1cc2c(c(N3CCNCC3)c1)OCCO2,Potency,[6],inactive
same,Potency,[7],inactive
same,Potency,[8],inactive
same,Potency,[13],inactive
CC(C)[N+](C)(CCC(C(N)=O)(c1ccccc1)c1ccccc1)C(C)C,Potency,[6],inactive
same,Potency,[7],inactive
same,Potency,[8],inactive
same,Potency,[13],inactive
same,Potency,[14],inactive
C[C@@H]1CC[C@H]2[C@@H](C)C(=O)O[C@@H]3O[C@@]4(C)CC[C@@H]1[C@]32OO4,Potency,[6],inactive
C[C@]12C=CC(=O)C=C1CC[C@@H]1[C@@H]2CC[C@@]2(C)[C@H]1CC[C@]2(C)O,Potency,[6],inactive
same,Potency,[7],inactive
same,Potency,[8],inactive
same,Potency,[13],inactive
same,Potency,[14],inactive
CCC1(CC)C(=O)NC(=O)NC1=O,Potency,[6],inactive
same,Potency,[7],inactive
same,Potency,[8],inactive
same,Potency,[13],inactive
same,Potency,[14],inactive
NC(N)=N/N=C/c1c(Cl)cccc1Cl,Potency,[6],inactive
Oc1ccc2[nH]cc(CCCCN3CC=C(c4ccccc4)CC3)c2c1,Potency,[6],1.26 µM (active)
same,Potency,[7],inactive
same,Potency,[8],inactive
same,Potency,[13],9.07 µM (active)
COc1ccc(CN2CCNCC2)c(OC)c1OC,Potency,[6],inactive
same,Potency,[7],inactive
same,Potency,[8],inactive
same,Potency,[13],inactive
same,Potency,[14],inactive
C[N+]1(C)[C@@H]2CC[C@H]1CC(OC(=O)C(CO)c1ccccc1)C2 (stereo not given in full),Potency,[6],inactive
O=C(CCl)c1ccc(Cl)cc1Cl,Potency,[6],inactive
same,Potency,[7],inactive
CC(C)(O)C(Cl)(Cl)Cl,Potency,[6],inactive
same,Potency,[7],inactive
same,Potency,[8],inactive
same,Potency,[13],inactive
CCN(CC)CCOC(=O)C(C)(c1ccccc1)c1ccccc1,Potency,[6],3.55 µM (active)
same,Potency,[7],inactive
same,Potency,[8],inactive
same,Potency,[13],inactive
same,Potency,[14],inactive
CNC(=O)NC(O)C(Cl)(Cl)Cl (stereo not given),Potency,[6],inactive
same,Potency,[7],inactive
same,Potency,[8],inactive
same,Potency,[13],inactive
ClC1=C(Cl)C2(Cl)C(CBr)CC1(Cl)C2(Cl)Cl (stereo not given),Potency,[6],22.4 µM (active)
same,Potency,[7],inactive
same,Potency,[8],inactive
O=C1NCN(c2ccccc2)C12CCN(CCCOc1ccc(F)cc1)CC2,Potency,[6],0.355 µM (active)
same,Potency,[7],inactive
same,Potency,[8],inactive
C[C@H](N)[C@H](O)c1ccc(O)c(O)c1,Potency,[6],inactive
O=C(CCCN1CCC(n2c(=O)[nH]c3ccccc32)CC1)c1ccc(F)cc1,Potency,[6],0.355 µM (active)
same,Potency,[7],inactive
same,Potency,[8],inactive
same,Potency,[13],inactive
